Results filed as inconclusive are left out. Entries that show only a call come without a potency. Active and inactive are the calls of the source. The call rests on the fitted dose curve.

From PubChem BioAssay AID2320 (National Center for Advancing Translational Sciences (NCATS), 2010) come the findings set out here.
Potency means the concentration at half of the fitted maximal effect.

The test in a line: A qHTS for Small Molecule Inhibitors of Shiga Toxin (Confirmatory). Further: nearly all actives have a fitted effect of over 75% in size. The conditions noted are these: Cell-based Shiga toxin protection reporter assay; series mostly up to 38.3 µM. A general note: qHTS replaces the single test concentration by a dilution series.
`COc1ccccc1NC(=O)CSc1nnc(-c2ccco2)n1Cc1ccco1`: the Potency result is “inactive”.

For the compound `COc1cccc(C(C(=O)NC2CCCC2)N(C(=O)c2ccco2)C2CC2)c1OC` (stereo unspecified), the Potency was 8.95 µM (active).

Regarding `O=C(NCCC1=CCCCC1)C1CCN(S(=O)(=O)c2cccc3cccnc23)CC1`, the Potency result is “inactive”.

For the compound `CCCCC1(C)Nc2ccccc2-c2nc3ccccc3n21` (stereo unspecified), the Potency was 12.6 µM (active).

With `CCN(CC)CC(=O)Nc1ccc(-c2nc3cc(NC(=O)CN(CC)CC)ccc3o2)cc1`, the Potency entry was “inactive”.

With `O=C(CCS(=O)(=O)c1cccs1)Nc1ccc(C(=O)NCc2cccs2)cc1`, the Potency result was “inactive”.

For the compound `CCOC(=O)Cc1csc(NC(=O)CSc2ncnc3c2cnn3-c2ccc(OC)cc2)n1`, the Potency was 5.04 µM (active).

Regarding `CC(=O)c1ccc(N2CCN(C(=O)c3ccc4nc[nH]c4c3)CC2)cc1`, the Potency entry was “inactive”.

With `Cc1noc(/C=C/c2ccco2)c1S(=O)(=O)N1CCC(C(=O)N(C)Cc2ccccc2)CC1`, the Potency was 22.5 µM (active).

For the compound `CSc1nc(C)c2cc(C)oc2n1`, the Potency entry is “inactive”.

`O=C(CSc1nnc(-c2ccccn2)o1)Nc1ccccc1C(F)(F)F`: the Potency is 8.95 µM (active).

For the compound `CCCn1nnc(NC(=O)COc2ccc(C3CCCCC3)cc2)n1`, the Potency was 0.0252 µM (active).

With `CCOC(=O)c1c(C)[nH]c(C2=NNC(=NC3CC3)SC2)c1C`, the Potency is 0.0449 µM (active).

Take `COc1cc2c(c(OC)c1OC)-c1c(cc(OC)c(OC)c1OC)C[C@](C)(O)[C@@H](C)C2`: the Potency entry was “inactive”.

For `COc1ccc(C2C(C#N)=C(C)NC3=C2C(=O)CC(C)(C)C3)c(OC)c1` (stereo unspecified), the Potency entry was “inactive”.

Take `CC(=O)c1ccc(NC(=O)C(C)Sc2nnc(C3CCCCC3)o2)cc1` (stereo unspecified): the Potency result was “inactive”.
